# From PubChem BioAssay
# Pf growth 96h: Primary qHTS for delayed death inhibitors of the malarial parasite plastid, 96 hour incubation; P. falciparum luciferase reporter growth, 96 h; Potency, µM (highest dose often 28.7 µM), inactives show at the top dose activity change, negative = inhibition, hits mostly inhibitors; actives 6.9% (n = 320,000); also: potency is read from the fitted curve at half-maximal effect; % is scaled to controls: 0 for no effect and ±100 for the full control effect
#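 Readout is luminescence from an integrated firefly luciferase in P. falciparum. Red cells, 2% hematocrit and 0.05% parasitemia final, were cultured with compound through two parasite generations (96 hours) at 37 C, 5% CO2.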
# Shiga inhibitor: A qHTS for Small Molecule Inhibitors of Shiga Toxin | Vero cells, Shiga toxin protein synthesis inhibition reporter | inhibition, % at 38.7 µM | actives 9.2% (n = 290,000); in the data active = inhibition mostly above about 28%, no sharp cut-off; inactive = mostly below about 43%; also: 0% is about no effect
# CHX counter: Cycloheximide Counterscreen for Small Molecule Inhibitors of Shiga Toxin | cell reporter, cycloheximide protein synthesis inhibition counterscreen | max response, % | actives 12% (n = 300,000) | AID 2314, 2010; in the data active = max response mostly above about 13%, no sharp cut-off; inactive = mostly below about 14%; also: read at 38.3 µM for the half of the compounds with a filed dose; 0% is about no effect
# Pf growth 48h: Primary qHTS for delayed death inhibitors of the malarial parasite plastid, 48 hour incubation | actives 5.9% (n = 310,000) | P. falciparum luciferase growth in erythrocytes, 48 h | Potency, µM (top dose mostly 28.7 µM), without a hit: top-dose activity change, negative = inhibition, actives largely listed as inhibitors; also: potency is read from the fitted curve at half-maximal effect; % is scaled to controls: 0 for no effect and ±100 for the full control effect
#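 In quantitative HTS format, infected erythrocytes bearing luciferase-reporter parasites were treated for a single generation at 37 C. Luminescence after adding detection reagent served as the growth measure.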
# Marburg entry inh: qHTS for inhibitors of binding or entry into cells for Marburg Virus; Potency, µM (titrated, usually from 37.8 µM), for the others: at the highest dose activity change, negative = inhibition, hits mostly inhibitors; Marburg virus pseudotyped entry inhibition, cell reporter; actives 1.8% (n = 300,000); AID 540276, 2011; calls by dose curve; tested in HEK293 cells; also: potency is read from the fitted curve at half-maximal effect; % is scaled to controls: 0 for no effect and ±100 for the full control effect
# Lassa entry inh: qHTS for Inhibitors of binding or entry into cells for Lassa Virus; AID 540256, 2011; actives 1.2% (n = 300,000); Potency, µM (top dose mostly 37.9 µM), without a hit: at the top dose activity change, negative = inhibition, most hits filed as inhibitors; Lassa virus pseudotype entry inhibition, cell reporter; calls by dose curve; tested in HEK293 cells; also: potency is read from the fitted curve at half-maximal effect; % is scaled to controls: 0 for no effect and ±100 for the full control effect; nearly all actives have a fitted effect of over 50% in size
# * marks the source's active call; other numbers are inactive results; u = inconclusive; x = not tested or not shown; [ ] = dose if it differs, or a comment. A selection: hits, their analogues and other compounds. The true share with any hit is near 19%. Unless noted, calls follow the shape of the dose curve; as a rule, active = well fitted inhibition curve with a large enough effect; inconclusive = small, poorly fitted or top-dose-only effect, or another doubt; inactive = no such curve, though single readings can be large or run the other way.
SMILES,Pf growth 96h,Shiga inhibitor,CHX counter,Pf growth 48h,Marburg entry inh,Lassa entry inh
CCNC(=O)/C(C#N)=C/c1c(N2CCN(c3ccccc3)CC2)nc2c(C)cccn2c1=O,u,-2.5,-6.5,u,-15.2%,u
COc1cc(C(=O)N(C)c2nnc(-c3cccnc3)s2)cc(OC)c1OC,-4.6%,-4.6,-2.9,-21.1%,0.9%,x
N=C1C(c2nc3ccccc3c(=O)[nH]2)=C(O)CN1c1ccccc1,u,-8.8,2.6,x,0.0%,x
COc1ccccc1Nc1nc(-c2cccc(N3C(=O)c4ccccc4C3=O)c2)cs1,14.7µM*,-3.6,0.6,6.5%,u,-2.0%
c1ccc(-c2nc3c(ccc4ccccc43)[nH]2)nc1,-6.2%,94.2*,42.4*,200.0%,u,u
C#C[C@]1(OC(C)=O)CCC2C3CCC4=CC(=O)CC[C@@H]4C3CC[C@@]21C (stereo not given in full),-2.5%,-3.9,-1.1,23.0%,x,x
O=C(NCc1ccc(-c2nc3ccccc3s2)cc1)c1ccc(Br)o1,-15.3%,39.5*,27.7*,35.5%,u,u
O=C(CN1CCSc2ccccc21)N1CCCCC1,x,x,x,x,x,7.7%[46.1 µM]
COc1cccc(OC)c1-c1nn2c(-c3ccco3)nnc2s1,91.6%,199.8*,56.4*,-5.0%,-1.5%,-11.4%
Cc1ccc(C(=O)COc2ccccc2-c2ccccc2)cc1C,u,23.1,-1.6,u,20.6%,4.4%
CCOc1ccc(C(=O)Nc2ccc3[nH]ncc3c2)cc1,11.7µM*,31.8,18.9*,183.0%,x,x
COc1ccccc1C1CCCN1Cc1nc(-c2ccc(C)s2)oc1C (stereo not given),4.6%,-10.5,-1.3,4.65µM*,u,3.55µM*
COc1cc2c(cc1OC)CN(c1ccc(C(F)(F)F)cn1)CC2,37.9%,52.7*,21.1*,19.4%,u,6.3%[46.1 µM]
Cc1csc(SC(C)C(=O)NCc2ccc3c(c2)OCO3)n1 (stereo not given),31.4%,44.3,10.8,16.3%,-15.5%,-3.5%
CCCCC(OC(=O)CN1C(=O)COc2ccccc21)C(=O)NC1CCCCC1 (stereo not given),20.7%,-9.4,-2.4,-6.7%,-29.8%[46.1 µM],-2.0%
Cc1ccc(CN(C)C(=O)C2CCC(=O)N(CCc3ccccc3)C2)o1 (stereo not given),u,31.4*,20.3*,-3.5%,x,x
S=c1[nH]c2ccc(Cl)cc2[nH]1,4.7%,-8.1,-1.3,9.4%,-2.1%,24.4%
O=C(NCCC1=CCCCC1)C1CCCN(S(=O)(=O)c2cnc[nH]2)C1 (stereo not given),11.7µM*,-10.4,-7.4,x,x,x
CS(=O)(=O)c1ccc(Cl)c(NC(=O)CCl)c1,u,3.1,13.1,9.28µM*,u,17.8µM*
Cc1nc2cc(N=NC3=C(O)CCCC3=O)ccc2s1,42.5%,89.2*,60.9*,15.2%,-29.8%,u
Nc1ccccc1/C=C/c1ccccc1N,x,x,x,x,u,-15.5%[46.1 µM]
Brc1ccccc1OCCOCCOc1cccc2cccnc12,u,23.7,1.8,8.8%,-29.0%,-7.6%
Cc1cccc(NC(=O)CSC2=NN3CCCC(=O)N=C3S2)c1C,u,-11.6,0.8,-18.3%,x,x
O=C(NCc1ccc(-c2nc3ccccc3s2)cc1)c1cc2ccccc2o1,u,48.4*,19.8*,43.2%,15.8%,14.3%
Cc1c(C(=O)N2CCC[C@H]2CO)oc2c(F)cccc12,14.7µM*,35.9*,23.9*,22.4%,x,x
SMILES,Pf growth 96h,Shiga inhibitor,CHX counter,Pf growth 48h,Marburg entry inh,Lassa entry inh
CCOC(=O)C1=C(NC(=S)NC(=O)c2ccccc2)c2ccccc2CC1C(C)C (stereo not given),0.0%,-2.9,8.1,u,0.794µM*,0.891µM*
CCN(C(=O)CSc1n[nH]c(-c2cccs2)n1)C1CCS(=O)(=O)C1 (stereo not given),55.7%,-6.3,1.0,49.0%,x,x
CC(C)C(=O)Nc1ccc(N2CCCC2)c(Cl)c1,-1.2%,56.1,43.7*,16.8%,u,18.1%[46.1 µM]
C[n+]1ccccc1/C=C/c1ccc([N+](=O)[O-])cc1,1.5%,3.1,-2.2,1.31µM*,1.7%[46.1 µM],8.3%[46.1 µM]
Cc1occc1-c1nnc(SCC(=O)Nc2ccccn2)o1,-20.3%,38.0*,17.1*,237.7%,u,u
COc1ccc(N2CCN(S(=O)(=O)c3ccc(OC)c(C(=O)N4CCCCC4)c3)CC2)cc1,10.5%,-10.1,-5.0,-2.2%,u,x
CCOc1cc(/C=C(/NC(C)=O)C(=O)O)cc(Cl)c1OCc1cccc(Br)c1,0.9%,-3.5,0.7,-6.7%,-1.3%[46.1 µM],-13.3%
COc1ccc(NC(=O)Nc2ccc3c(c2)CCC3)cc1,56.7%,36.0*,26.7*,32.5%,u,27.8%[46.1 µM]
COC(=O)c1nnn(-c2cccc(Cl)c2)c1C(=O)OC,8.5%,-1.2,1.2,4.0%,1.7%[46.1 µM],10.0%[46.1 µM]
